This is a sample that favours compounds with a hit; in the whole collection about 7.2% have one here.
Luciferase inh = inhibitors of firefly (Photinus pyralis) luciferase. purified P. pyralis luciferase, luminescence, biochemical. actives 2.5% (n = 76,000). Potency, µM (highest dose often 115 µM), hits mostly inhibitors. P08659; note: nearly all actives have a fitted effect of over 65% in size
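Luminescence read by CCD imaging after purified firefly luciferase (10nM final) was added to substrate buffer holding 10uM D-luciferin and 10uM ATP, pH 7.5, pre-dosed with compound.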
hNpr1 antagonist = antagonists of human natriuretic peptide receptor Npr1; P16066; HEK293 hNpr1 GloSensor cGMP, ANP-stimulated luminescence; Potency, µM (top dose mostly 46.3 µM), for inactives: at the top dose activity change, negative = inhibition, actives largely listed as inhibitors; actives 1.6% (n = 76,000); AID 1347048; calls by dose curve; note: nearly all actives have a fitted effect of over 60% in size
Target sequence (P16066 whole entry, looked up): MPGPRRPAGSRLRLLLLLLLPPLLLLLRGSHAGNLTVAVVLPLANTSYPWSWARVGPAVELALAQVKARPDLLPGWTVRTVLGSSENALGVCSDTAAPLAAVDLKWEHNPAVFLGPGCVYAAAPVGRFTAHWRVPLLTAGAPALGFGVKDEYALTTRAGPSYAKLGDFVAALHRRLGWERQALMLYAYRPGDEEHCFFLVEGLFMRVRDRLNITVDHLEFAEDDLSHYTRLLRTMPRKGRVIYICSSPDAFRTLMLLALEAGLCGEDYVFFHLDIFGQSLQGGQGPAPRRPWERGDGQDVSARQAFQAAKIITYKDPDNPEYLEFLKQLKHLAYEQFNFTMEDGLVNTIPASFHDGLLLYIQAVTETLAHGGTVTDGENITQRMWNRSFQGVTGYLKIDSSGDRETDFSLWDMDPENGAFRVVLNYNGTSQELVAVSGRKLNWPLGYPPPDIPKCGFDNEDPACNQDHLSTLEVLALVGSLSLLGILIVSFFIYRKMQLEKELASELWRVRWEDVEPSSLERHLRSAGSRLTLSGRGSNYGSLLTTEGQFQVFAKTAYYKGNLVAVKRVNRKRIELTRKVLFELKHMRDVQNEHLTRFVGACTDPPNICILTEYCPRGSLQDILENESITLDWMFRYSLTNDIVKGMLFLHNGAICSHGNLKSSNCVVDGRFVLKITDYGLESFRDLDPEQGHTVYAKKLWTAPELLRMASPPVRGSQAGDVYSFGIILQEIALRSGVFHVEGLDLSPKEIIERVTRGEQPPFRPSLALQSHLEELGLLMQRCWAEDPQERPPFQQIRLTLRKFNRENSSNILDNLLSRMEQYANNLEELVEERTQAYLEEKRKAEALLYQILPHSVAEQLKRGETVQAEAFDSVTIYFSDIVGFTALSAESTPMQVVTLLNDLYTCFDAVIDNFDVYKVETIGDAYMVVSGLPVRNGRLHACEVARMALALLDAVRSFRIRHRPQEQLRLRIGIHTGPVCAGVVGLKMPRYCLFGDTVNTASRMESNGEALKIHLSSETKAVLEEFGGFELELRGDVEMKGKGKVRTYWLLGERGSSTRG
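HEK293 cells stably expressing human Npr1 and cGMP GloSensor pGS-40F, loaded 2 h with 2% GloSensor reagent, given compound 30 min at room temperature. Luminescence read before and 20 min after 0.1 nM hNppA.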
SNCA viab count = counter-screen for SNCA expression inhibitors: cell viability; AID 1671193; HEK-293-SNCA-luc viability, GF-AFC fluorescence, 24 h; actives 0.12% (n = 150,000); Potency, µM (series often up to 57.1 µM), inactives show at the highest dose activity change, negative = cytotoxicity, hits mostly cytotoxic;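 note: 0% = DMSO-treated cells and -100% = medium-only wells without cells; nearly all actives have a fitted effect of over 30% in size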
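Cytotoxicity counterscreen: after 24 h compound treatment of genome-edited SNCA-luciferase HEK-293 cells, live-cell protease substrate GF-AFC read by fluorescence after 30 min; activity scaled between DMSO (0%) and medium-only (-100%), curves Hill-fitted.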
HEK cytotox = HEK 293 cell cytotoxicity; HEK 293 viability, ATP luminescence (CellTiter-Glo), 48-72 h; AID 1345083; Potency, µM (highest dose often 115 µM), for the others: at the top dose activity change, negative = cytotoxicity, usual class: inhibitors; actives 6.6% (n = 94,000); note: nearly all actives have a fitted effect of over 60% in size
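HEK 293 cells at 250 cells/well were exposed to compounds by pintool transfer for 48 or 72 hr at 37 degree Celsius, 5% CO2. Viability was read as ATP-coupled luminescence with CellTiter-Glo after 10 min at room temperature.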
3T3 cytotox = NIH 3T3 cell cytotoxicity; NIH 3T3 viability, CellTiter-Glo ATP luminescence, 48-72 h; Potency, µM (doses to about 96.7 µM), for the others: at the highest dose activity change, negative = cytotoxicity, usual class: inhibitors; actives 4.3% (n = 94,000); AID 1345082; note: nearly all actives have a fitted effect of over 55% in size
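ATP-dependent luminescence (CellTiter-Glo) served as the viability signal for NIH 3T3 cells treated with compound for 48 or 72 hr at 37 °C.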
SNCA expr inhib = SNCA gene expression inhibition. Potency, µM (titrated, usually from 57.2 µM), without a hit: at the top dose activity change, negative = inhibition, actives largely listed as inhibitors. actives 0.17% (n = 140,000). HEK-293 SNCA-luciferase knock-in, luminescence, 24 h;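 note: plate controls were DMSO cells for no effect and cell-free wells for full effect; nearly all actives have a fitted effect of over 45% in size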
Numbers without * were called inactive; i = inactive; ? = inconclusive; · = no result given; [ ] = another dose, or the depositor's remark. Unless noted, calls come from the whole dose curve; as a rule, active = well fitted curve in the direction sought with a large enough effect; inconclusive = small, poorly fitted or top-dose-only effect, or another doubt; inactive = no such curve, though single readings can be large; an effect the other way counts as inactive or inconclusive. Unless noted, % is set by controls: 0 for no effect and ±100 for the full control effect; potency is the fitted concentration of half-maximal effect.

SMILES	Luciferase inh	hNpr1 antagonist	SNCA viab count	HEK cytotox	3T3 cytotox	SNCA expr inhib
CN(C)c1cc(=O)c2ccnc(-c3cccc(CO)c3)c2o1	i	-3%[70.6 µM]	-2%[87.6 µM]	i	?	-20%[87.6 µM]
O=C(Nc1cccc(C(F)(F)F)c1)O[C@@H]1CO[C@H]2[C@@H]1OC[C@@H]2n1cc(-c2ccccn2)nn1	i	?	?	35µM*	?	?
CCc1cccc2c(C(CC(=O)NCc3ccc4c(c3)OCO4)c3ccc(OC)c(OC)c3)c[nH]c12 (stereo unspecified)	i	-21%	-5%	35µM*	?	-18%
C#CCNC(=O)C1CCCN(Cc2cccc(-c3ccc(F)cc3F)c2)C1 (stereo unspecified)	·	·	-7%	45µM*	?	-18%
Cc1nc(-c2ccccc2)n(Cc2cccc(C(F)(F)F)c2)c(=O)c1CCO	i	1%	-2%	50µM*	?	3%
CC(=O)c1ccc(NC(=O)N[C@H]2CO[C@H]3[C@@H]2OC[C@@H]3Nc2nccc(-c3cccs3)n2)cc1	i	1%	-9%	4%	-1%	2%
CCCOc1cc(C)c2c(c1C)C[C@H]([C@H](C)C(=O)NCCOC)CC2	i	1%[70.6 µM]	2%[87.6 µM]	-21%[172 µM]	?	-17%[87.6 µM]
COCC(=O)N[C@H]1C[C@@H](Cc2cc(-c3ccc(OC)cc3)on2)C1(C)C	?	-14%[70.6 µM]	-10%[87.6 µM]	35µM*	56µM*	6%[87.6 µM]
COCCNc1ncccc1-c1noc([C@@H]2CCCN2C2CCOCC2)n1	i	-6%[70.6 µM]	-12%[87.6 µM]	-13%[172 µM]	-27%[174 µM]	0%[87.6 µM]
Cc1ccc(-c2noc([C@@H]3C[C@@H](O)CN3Cc3ccc(C(=O)O)cc3)n2)cc1F	50µM*	-3%[70.6 µM]	5%[87.6 µM]	-11%[172 µM]	1%[138 µM]	31%[87.6 µM]
COc1ccc(CN2CC[C@H](CNC(=O)C3CC3)[C@H](N(C)C)C2)c(OC)c1	i	1%	4%[12.5 µM]	-20%	-17%	8%
Fc1ccc(CN2CCNc3cnc(-c4ccccc4)cc3C2)cc1F	i	-2%[70.6 µM]	?	?	79µM*	?
COCC(NC(=O)c1cc(S(N)(=O)=O)ccc1F)c1ccnn1C (stereo unspecified)	i	2%	14%	i	i	6%
COCC(=O)N1CCN(C(=O)c2nc3cccnc3n(C3CCCC3)c2=O)CC1	·	·	7%	-4%	-19%	10%
O=C1NC(=NC2CCCCC2)C2(CCCN(CC3CCCCC3)C2)N1c1cc(F)cc(F)c1 (stereo unspecified)	·	·	-29%	?	28µM*	?
CCOc1ccccc1C(=O)NC1CCCN(c2cc(-c3ccc(Cl)cc3)[nH]n2)C1 (stereo unspecified)	?	-16%	?	20µM*	16µM*	-24%
O=C(N1CCCC(n2cc(-c3nc(-c4ccccc4)no3)nn2)C1)C1(c2ccccc2)CC1 (stereo unspecified)	?	14µM*	-32%	45µM*	?	-31%
Cc1nnc(-c2ccc3occ(-c4ccc(S(C)=O)cc4)c3c2)o1 (stereo unspecified)	·	·	11%	·	·	·
COc1ccc(-c2cc(C[C@H]3CNCC[C@H]3CC(=O)N3CCC(Cc4ccccc4)CC3)no2)cc1	i	0%	-13%	?	?	-9%
O=C(Nc1nccs1)c1ccc2c(c1)OCCN(c1ccccc1)C2	?	-18%[70.6 µM]	6%[87.6 µM]	-26%[172 µM]	?	24%[87.6 µM]
CN1C(=O)C2(CCN(Cc3ccccc3)C2)c2ccccc21 (stereo unspecified)	i	0%[70.6 µM]	2%[87.6 µM]	100µM*	?	-9%[87.6 µM]
O=C(Nc1ccc(Cl)cc1)N1CCCC(C(=O)N2CCCC(c3nc4ncccc4[nH]3)C2)C1 (stereo unspecified)	·	·	-1%	?	22µM*	?
COc1ccccc1CN1CCNc2cc(-c3ccnc(C)c3)ncc2C1	71µM*	-4%[70.6 µM]	-11%[87.6 µM]	89µM*	?	66%[87.6 µM]
CC1(C)[C@H](Cc2cc(CN3CCOCC3)on2)C[C@@H]1NCc1ccccc1O	i	-4%[70.6 µM]	3%[87.6 µM]	?	?	-4%[87.6 µM]
COCCNC(=O)c1cc(-c2ccc(OC)cc2)nc2c1c(C1CCCN1)nn2C (stereo unspecified)	·	·	4%	-25%	?	-1%
SMILES	Luciferase inh	hNpr1 antagonist	SNCA viab count	HEK cytotox	3T3 cytotox	SNCA expr inhib
Cc1c(Cl)cc(C(=O)N2CCC[C@H]2C(=O)N2CCOCC2)cc1Cl	i	-1%	-4%	-11%	-12%	7%
O=C1c2cnc(-c3cc(F)cc(F)c3)nc2OCCN1Cc1ccccc1	45µM*	-8%[70.6 µM]	-3%[87.6 µM]	?	?	135%[87.6 µM]
CC(C)CCN1CCn2c(nnc2-c2ccc(Cl)cc2)C1	·	·	5%	-5%	?	-3%
O=C(O)C[C@@H]1CCN(C(=O)Nc2ccc(OC(F)(F)F)cc2)C[C@@H]1CCN1C[C@@H]2C[C@H](C1)c1cccc(=O)n1C2	i	-1%	6%	i	i	14%
O=C(NC1CCN(Cc2ccc(-c3ccsc3)cc2)C1)c1cccc(Cl)c1 (stereo unspecified)	·	·	-1%	45µM*	?	27%
CCNC(=O)CCc1cc2ccc(C)cc2[nH]c1=O	i	2%	6%	-2%	2%	-10%
Cc1ccc(C2Cn3cnc(C(=O)N4CCC(C(=O)NCc5ccccc5C)CC4)c3CO2)cc1 (stereo unspecified)	?	-3%	2%	-2%	2%	10%
COc1ccc(C(=O)NCCC2CCN(C(=O)Nc3cccc(F)c3)CC2)cc1	·	·	-1%	-15%	-25%	156%
O=C1NC(=NC2CCCCC2)C2(CCCN(Cc3ccsc3)C2)N1c1cc(F)cc(F)c1 (stereo unspecified)	·	·	-6%	?	?	-16%
O=C(CCc1ccccc1)N1CCNc2cnc(Nc3ccc(-n4ccnc4)cc3)nc2C1	i	-2%	-2%	?	?	?
O=C(Nc1cccc(-c2ccc(N3CCOCC3)nn2)c1)Nc1cc(Cl)ccc1Cl	1µM*	-19%	-2%	-15%	-17%	42%
COCC(=O)N1CCC2(CC1)OC(=O)N(CCOc1ccccc1)C2(C)c1cccnc1 (stereo unspecified)	i	3%[70.6 µM]	-2%[87.6 µM]	-9%[172 µM]	50µM*	-19%[87.6 µM]
O=C(c1ccccc1)N1CCCN(c2cc(-c3ccc(Cl)cc3)[nH]n2)CC1	i	-18%	-4%	?	?	-10%

Assay outcomes (PubChem BioAssay)
